Data published in PubChem BioAssay (NCATS).
Results filed as inconclusive are left out. Active and inactive are the calls of the source. The call rests on the fitted dose curve; in most records, active means well fitted cell-killing curve with a large enough effect; inconclusive means small, poorly fitted or top-dose-only effect; inactive means flat fitted curve, though single readings scatter.

Test: Cell Viability - LYMP2-015 (AID 971);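 further: cells exposed to compound for 24 h; nearly all actives have a fitted effect of over 55% in size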
Conditions: LYMP2-015 lymphoblastoid cell viability; series mostly up to 92.2 µM
Description: NIH Chemical Genomics Center [NCGC]
NIH Molecular Libraries Screening Centers Network [MLSCN]
National Institutes of Environmental Health Sciences [NIEHS]
National Toxicology Program [NTP]
We have developed a 1536-well cell-based assay for quantitative high throughput screening (qHTS) against a number of cell lines to determine in vitro cytotoxicity of small molecules. This particular assay uses a human lymphoblastoid cell line (LYMP2-015) purchased from Coriell Institute for Medical Research.
NCGC Assay Protocol Summary:
The CellTiter-Glo luminescent cell viability assay (Promega) is a homogeneous method to measure the number of viable cells in culture. The end point readout of this assay is based on quantitation of intracellular ATP, an indicator of metabolic activity, using the luciferase reaction. Luciferase catalyzes the oxidation of beetle Luciferin to oxyluciferin and light in the presence of ATP. The luminescent signal is proportional to amount of ATP present.
Using the CellTiter-Glo luminescent cell viability assay, the amount of cellular ATP was measured in the lymphoblastoid cell line with complete culture medium following compound treatment for 24 hours. The assay was performed in opaque white Kalypsys 1536-well plates. In the screen, tetraoctylammonium bromide was used as positive control. Library compounds were measured for their ability to cause acute toxicity in the cell line, as reflected by a decrease in intracellular ATP levels, in a concentration-dependent manner. […] AC50 values were determined from concentration-response data modeled with the standard Hill equation.
qHTS protocol for CellTiter Glo lymphoblastoid cellular assay
[Step] [Parameter] [Value] [Description]
1. Reagent; 5 uL; 2500 lymphoblastoid cells/well
2. Time; 5 hr; 37 C incubation
4. Controls; 23 nL; Tetraoctylammonium bromide 6.4pM to 92 uM
5. Time; 24 hr; 37 C incubation
6. Reagent; 5 uL; CellTiter Glo reagent
7. Time; 30 min; Room Temperature
8. Detection; Luminescence; Viewlux plate reader
Keywords: cell viability, cytotoxicity, lymphoblastoid cell line, luminescence, NTPHTS, NTPHTS_NCGC, NIEHS, DSSTox, MLSMR, MLSCN, NIH Roadmap, qHTS, NCGC

Row | Compound | outcome
1 | C=CCNC(N)=S | inactive
2 | O=C1C(c2[nH]c3ccccc3c2O)=Nc2ccccc21 | inactive
3 | CC(=O)OCC(COC(C)=O)OC(C)=O | inactive
4 | CC(=O)Nc1ccccc1 | inactive
5 | O=C(c1ccccc1)C(O)c1ccccc1 (stereo not given) | inactive
6 | CCCC(O)C(CC)CO (stereo not given) | inactive
7 | Cc1cc(C)nc(NS(=O)(=O)c2ccc(N)cc2)n1 | inactive
8 | CC1CC(OC(=O)c2ccccc2O)CC(C)(C)C1 (stereo not given) | inactive
9 | Cc1c(N(C)C)c(=O)n(-c2ccccc2)n1C | inactive
10 | FC(F)(F)C(Cl)Br (stereo not given) | inactive
11 | CC(=O)Nc1cccc(O)c1 | inactive
12 | O=C(O)CCCCC1CCSS1 (stereo not given) | inactive
13 | CCN(CC)C(=O)c1cccc(C)c1 | inactive
14 | CCCCCCCC(=O)OCC(COC(=O)CCCCCCC)OC(=O)CCCCCCC | inactive
15 | CC(=O)NS(=O)(=O)c1ccc(N)cc1 | inactive
16 | CCCCCC(N)=O | inactive
17 | CCCCOC(=O)c1ccc(N)cc1 | inactive
18 | Cc1cc(=O)[nH]c(=S)[nH]1 | inactive
19 | Nc1ccc(S(=O)(=O)c2ccc(N)cc2)cc1 | inactive
20 | COc1ccc(O)cc1 | inactive
